Screening results deposited in PubChem BioAssay by National Center for Advancing Translational Sciences (NCATS).
ALOX12 inh = ALOX12 (human) lipoxygenase inhibition; P18054; purified 12hLO, xylenol orange hydroperoxide absorbance; Potency, µM (highest dose often 108 µM), for the others: top-dose activity change, negative = inhibition, hits mostly inhibitors; 580,000 compounds, 1.1% hits; AID 1671190; note: % is set by controls: 0 for no effect and ±100 for the full control effect
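Purified human 12hLO at 150 nM in 25 mM Hepes, 0.01% Triton X-100, pH 7.0, preincubated 15 min at room temperature with compound. Reaction started with 40 uM arachidonic acid, 30 min at room temperature. Hydroperoxide measured by Fe-xylenol orange, 573/405 nm absorbance ratio.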
Anesthetic bind = binds horse apoferritin like a general anesthetic. AID 485281. apoferritin/1-aminoanthracene competitive binding, fluorescence. Potency, µM (highest dose often 77.5 µM), for the others: at the highest dose activity change, negative = displacement, most hits filed as inhibitors. 350,000 compounds, 0.074% hits; note: % is set by controls: 0 for no effect and ±100 for the full control effect; nearly all actives have a fitted effect of over 20% in size
Target sequence (P02791 2-175 limits assumed): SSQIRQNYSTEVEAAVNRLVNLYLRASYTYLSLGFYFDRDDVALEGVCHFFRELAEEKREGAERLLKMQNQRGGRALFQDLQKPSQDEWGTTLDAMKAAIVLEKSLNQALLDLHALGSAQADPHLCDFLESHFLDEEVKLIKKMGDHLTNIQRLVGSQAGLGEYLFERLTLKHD
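Horse-spleen apoferritin (10 uM) was mixed with 50% saturated 1-aminoanthracene in PBS, exposed to compounds for 10 min at room temperature, and read for fluorescence (ex 380 nm, em 535 nm). Competitive displacement was fitted with a four-parameter Hill equation.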
TrxR1 substrate = is turned over as a substrate by rat TrxR1 | O89049 | purified TrxR1 substrate turnover, NADPH consumption readout | Potency, µM (highest dose often 114 µM), for inactives: at the top dose activity change, negative = substrate turnover | 390,000 compounds, 0.01% hits; note: % is set by controls: 0 for no effect and ±100 for the full control effect; nearly all actives have a fitted effect of over 50% in size
Target sequence (O89049 whole entry, looked up): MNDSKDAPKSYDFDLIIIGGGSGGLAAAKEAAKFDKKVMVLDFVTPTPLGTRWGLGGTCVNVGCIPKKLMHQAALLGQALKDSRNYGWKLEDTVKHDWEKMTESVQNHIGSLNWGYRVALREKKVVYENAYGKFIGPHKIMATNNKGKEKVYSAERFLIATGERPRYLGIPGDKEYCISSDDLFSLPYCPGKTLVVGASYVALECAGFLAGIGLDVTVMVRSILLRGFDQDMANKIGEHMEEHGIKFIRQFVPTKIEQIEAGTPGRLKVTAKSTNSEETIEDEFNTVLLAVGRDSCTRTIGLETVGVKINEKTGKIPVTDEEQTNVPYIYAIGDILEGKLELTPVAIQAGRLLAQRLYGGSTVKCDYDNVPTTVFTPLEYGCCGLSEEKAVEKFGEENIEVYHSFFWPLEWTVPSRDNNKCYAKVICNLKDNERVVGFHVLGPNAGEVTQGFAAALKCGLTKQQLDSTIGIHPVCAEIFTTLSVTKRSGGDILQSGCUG
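Rat TrxR1, dispensed at 90 nM, was prereduced with 400 uM NADPH (final) for 5 min at ~22 deg C, then incubated with compound 15 min before 400 uM selenite. A first-read NADPH fluorescence drop versus no-compound background flagged substrates.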
IDH1 R132H inh = inhibitors of human mutant IDH1 R132H | 390,000 compounds, 0.093% hits | IDH1-R132H enzyme, NADPH consumption, diaphorase/resazurin fluorescence | Potency, µM (series often up to 76.6 µM), for inactives: at the highest dose activity change, negative = inhibition, usual class: inhibitors; note: % is set by controls: 0 for no effect and ±100 for the full control effect; nearly all actives have a fitted effect of over 65% in size
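IDH1-R132H (0.5 ug/mL) preincubated 30 min with compound, then NADPH (0.016 mM) and alpha-KG (2 mM) added; 80 min at RT, pH 7.5. Remaining NADPH coupled via diaphorase/resazurin to fluorescence (540/590 nm); concentration-response curves normalized to no-enzyme control.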
Glioma ERSR ind = inducers of ER stress response in human glioma cells | U87-MG GRP78 promoter luciferase reporter, 16 h | Potency, µM, for inactives: at the highest dose activation, most hits filed as activators | 420,000 compounds, 0.02% hits; note: series mostly up to about 76 µM; % of control where 0% means no effect; nearly all actives have a fitted effect of over 35% in size
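ERSR induction read as luciferase luminescence (Bright-Glo, 10 min at room temperature) in stably transfected human U87-MG glioma cells exposed to compounds for 16 h, using GRP78 as sensor.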
rTrxR1 inhibitor = rat TrxR1 inhibition; O89049; recombinant rTrxR1, NADPH fluorescence consumption, selenite substrate; Potency, µM (doses to about 114 µM), for inactives: at the top dose activity change, negative = inhibition, hits mostly inhibitors; 390,000 compounds, 1% hits; AID 588453; note: % is set by controls: 0 for no effect and ±100 for the full control effect; nearly all actives have a fitted effect of over 65% in size
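Rat TrxR1 (90 nM in the dispensed reagent) was pre-reduced with 400 uM NADPH for 5 min at room temperature, then incubated with compound for 15 min. After 400 uM selenite was added, NADPH fluorescence (Ex 340/Em 450 nm) was followed for 8 min.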
* = called active by the depositor; i = inactive; ? = inconclusive; . = not tested or not shown; ! = not active in a repeat; [ ] = dose if it differs, or a comment. Sampled rows, rich in hits. Any-hit rate of the full collection: about 1.7%. Calls come from the whole dose curve; as a rule, active = well fitted curve in the direction sought with a large enough effect; inconclusive = small, poorly fitted or top-dose-only effect, or another doubt; inactive = no such curve, though single readings can be large; an effect the other way counts as inactive or inconclusive. Potency is the fitted concentration of half-maximal effect.

SMILES | ALOX12 inh | Anesthetic bind | TrxR1 substrate | IDH1 R132H inh | Glioma ERSR ind | rTrxR1 inhibitor
Clc1cccc(Cl)c1CNc1ccc(N2CCCC2)cc1 | ? | -13.9% | 5.4%[57.1 µM] | 33.0% | -7.0% | 3.55µM*
CCN(CC(=O)NC)S(=O)(=O)N1CCCCC1 | 42.1% | . | . | . | . | .
CC(=O)c1cccc(NC(=S)NC(=O)c2cccc(Cl)c2)c1 | -19.8% | -15.4% | 13.9% | 4.1% | 4.7% | ?
COc1cccc(OC)c1C(=O)Nc1ccc(-c2nc3ccccc3o2)cc1 | 39.8µM* | . | . | . | . | .
COc1ccc2c(=O)c(-c3ccccc3)coc2c1C | 31.6µM* | . | . | . | . | .
Cn1c(CN2CCOCC2)nnc1C1CCCN(C(=O)CNC(N)=O)C1 (centres undefined) | 25.3% | . | . | . | . | .
COC(=O)CSc1nc(SC)nc2c1sc1nc(-c3ccco3)c3c(c12)CC(C)(C)OC3 | 2.7% | . | 0.1% | 0.1% | -2.0% | 15.0%
COc1cc(C(=O)NNC(=O)/C=C/c2ccco2)cc(OC)c1OC | -6.6% | . | -5.4% | 2.2% | 0.1% | 56.2µM*
COc1cccc([C@H]2Nc3ccc(S(=O)(=O)Nc4cc(C)ccc4C)cc3[C@H]3C=CC[C@H]32)c1 | -27.3% | -21.2% | 9.7% | 3.9% | -2.4% | 4.7%
COc1ccc2c(=O)c(-c3ccccc3)coc2c1 | 1.8% | -11.0% | -2.8%[57.1 µM] | 14.1% | -7.5% | 22.0%[57.1 µM]
C/C(=N\Nc1c(F)c(F)c(Br)c(F)c1F)c1ccncc1 | 77.5% | ? | 2.7%[57.1 µM] | 5.1% | 0.4% | -0.9%[57.1 µM]
COc1ccc(CN(C(=O)/C=C/C(=O)c2ccc(OC)cc2O)C(C(=O)NC2CCCCC2)c2ccncc2)cc1 (centres undefined) | -8.1% | -20.1% | -4.0% | 0.7% | -2.1% | -1.1%
O=C(/C=C/c1ccco1)N(Cc1cccc(F)c1)C1CCS(=O)(=O)C1 (centres undefined) | ? | -8.7% | -4.0% | -10.0% | 2.8% | 35.5µM*
COc1ccc(-c2cc(C(=O)O)c3c(C)nn(-c4ccccn4)c3n2)cc1 | 1.2% | 5.2% | 82.9%[57.1 µM] | 1.0% | 0.2% | -49.9%
COc1ccc(O[C@H]2C=C[C@@H](c3ccccc3)O[C@H]2COC(=O)CC/C(C)=N\OC[C@@H](O)COCc2ccco2)cc1 | . | -5.9%[15.3 µM] | . | . | -5.5% | .
Cn1c(=O)[nH]c(=O)c2c1nc(NCc1ccccc1Cl)n2Cc1ccccc1Cl | 7.6% | . | . | . | . | .
Cc1ccc(S(=O)(=O)/N=C(\Sc2ccccc2)c2ccccc2)cc1 | 1.7% | -21.9% | 14.2% | 0.5% | -1.9% | 2.82µM*
Cc1cccc(C(=O)NC(=S)Nc2ccccc2C(=O)O)c1 | 39.8µM* | -5.7% | 7.8% | 14.5% | -0.3% | -22.1%
C/C(=N\Nc1ccc(Br)cc1)c1ccc2c(c1)Cc1ccccc1-2 | 10µM* | . | . | . | . | .
NC(=O)C1CCC(=O)N1C1CCNCC1 (centres undefined) | 45.4% | . | . | . | . | .
O=C(NC1CCCCC1)N1Cc2[nH]cnc2C[C@H]1c1nc(-c2ccncc2)no1 | 12.6µM* | . | . | . | . | .
Cc1ccc(N(C)C(=O)c2sc3nc4n(c(=O)c3c2C)CCCC4)cc1C | 4.9% | i | 70.5% | 2.1% | 1.0% | 21.0%
c1ccc2c(-c3ccn[nH]3)cccc2c1 | 25.1µM* | . | . | . | . | .
Cc1ccnc(N/C=C(/Cl)C(=O)C(F)(F)F)c1 | 39.8µM* | . | . | . | . | .
CCOC(=O)c1c(NC(=O)COC(=O)Cc2ccccc2[N+](=O)[O-])sc(C(=O)N(C)C)c1C | -30.0% | . | -7.7%[57.1 µM] | 0.0% | -3.0% | -7.4%[57.1 µM]
SMILES | ALOX12 inh | Anesthetic bind | TrxR1 substrate | IDH1 R132H inh | Glioma ERSR ind | rTrxR1 inhibitor
COC(=O)c1ccc(C2c3c(-c4ccc(Br)cc4)n[nH]c3C(=O)N2c2ccc(Cl)cc2)cc1 (centres undefined) | -23.1% | -1.6% | 4.4% | -12.1% | ? | 32.0%
O=S(=O)(/N=C(/NC(=S)Nc1ccccc1)c1ccccc1)c1ccc(Cl)cc1 | 39.8µM* | 3.0% | 1.4% | -11.0% | 4.4% | ?
CCn1cc(C(=O)N2C[C@@H](CO)[C@H](c3ccccn3)C2)cn1 | 51.3% | . | . | . | . | .
C[C@@H]1CN([C@@H](C)CO)S(=O)(=O)c2ccc(C#CC3CCCCC3)cc2O[C@@H]1CN(C)Cc1cccnc1 | 14.1µM* | . | . | ? | -7.7% | .
CCN1CCN(Cc2cc(=O)oc3cc(-c4ccccc4)c(O)cc23)CC1 | 31.6µM* | . | . | . | . | .
CCCCCNC(=O)C(c1cc2ccccc2o1)n1c(=O)c(-c2ccco2)nc2ccccc21 (centres undefined) | 39.8µM* | . | . | . | . | .
Cc1ccc2c(CN3CCC4(CC3)OCCO4)cc(=O)oc2c1 | 30.7% | . | . | . | . | .
COCCN1C(=O)CO[C@H]2CN(c3ncccn3)C[C@H]21 | 50.1µM* | . | . | . | . | .
Cc1ccccc1C(=O)Nc1cccc(-c2nnc(SCC(=O)NCc3ccco3)n2C)c1 | . | . | 1.0% | . | -1.8% | 0.5%
Cc1cc(C)c(S(=O)(=O)n2cnc3ccccc32)cc1C | 5.7% | . | . | . | . | .
CCOC(=O)c1ccc(N2C(=O)c3n[nH]c(C)c3C2c2ccc(OC)cc2OC)cc1 (centres undefined) | 0.0% | -19.3% | -6.3% | -16.5% | -6.9% | 18.3%[57.1 µM]
CCCOC(=O)c1ccc(Oc2coc3cc(OC(=O)N4CCOCC4)ccc3c2=O)cc1 | 12.4% | . | . | . | . | .
